The record followed here is PubChem BioAssay (NCI).

Common to all, as to assay: NCI-60 one-dose screen, 48 h (100 = growth as untreated, 0 = no growth, -100 = all killed)
Conditions in all cases: 10 µM unless noted

Assay [1] relates to NCI-H23 lung.
The subject of assay [2] is NCI-H226 lung.
For assay [3], the system named is NCI-H322M lung.
Assay [4] has as its system HOP-62 NSCLC.
The test system of assay [5] is NCI-H460 lung.
In assay [6] the test system is NCI-H522 lung.
For assay [7], the system named is A549/ATCC NSCLC.
The subject of assay [8] is 786-0 renal.
Assay [9] has as its system COLO 205 colon.

Each structure is given as a SMILES string. The panel holds about 83,000 compounds, 20% with a hit somewhere; the sample as a whole holds those more often.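 How to read the values: 0–100, growth inhibition (40 = 60% inhibited); 0, no net growth; -100 to 0, cell death (-40 = 40% of starting cells died; -100 = all dead).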 Values without a mark were called inactive. Activity calls are given as the source filed them. The calls were made as follows: active = growth percent below 10; inactive = the rest.

`CN(C)CCCOc1ccc2c(c1)CN(C(=O)c1cc(C(=O)N3Cc4cccc(F)c4C3)ccc1O)C2`: the growth in [1] was 102%; in assay [2], 97.2%; in [3], 105%; in assay [4] it was 120%; in assay [5], 105%; in [6], 97.7%. Moreover, the growth is 101% in [7], 108% in [8] and 109% in assay [9].

As to `Clc1nc2ccccc2nc1-c1nnc(C2CCCCC2)o1`, the growth in assay [1] was 86.3%; in assay [2], 84.7%; in assay [3], 97.8%; in assay [4], 106%; in [5] it was 97.5%; in assay [6], 99%. In addition, the growth was 98.4% in [7], 106% in [8] and 110% in assay [9].

Take `Cn1cc(-c2nnc(N)nc2-c2c[nH]c3ccc(F)cc23)c2cc(F)ccc21`: the growth is 83% in assay [1]; 91.6% in assay [2]; 74% in assay [3]; 58.7% in assay [4]; 30.9% in [5]; 57.5% in [6]. Moreover, the growth in assay [7] is 82.2%; in assay [8], 90%; in assay [9], 84.2%.

With `CN1CCN(Cc2ccc(NC(=O)c3cncc(C#Cc4cnc5ccc(NCCCO)nn45)c3)cc2C(F)(F)F)CC1`, the growth in assay [1] is -52% (active); in [2] it was -10.1% (active); in assay [3], 3.42% (active); in assay [4], -36.8% (active); in [5], -85.6% (active); in assay [6], -77.2% (active). For the same compound, the growth is 5.6% (active) in [7], -58.9% (active) in [8] and -78% (active) in assay [9].

As for `Cn1ccnc1C(=O)/C=C/C=C/c1ccc(C(=O)Nc2ccc(F)cc2)cc1`, the growth in assay [1] was 18.2%; in [2], 54.7%; in assay [3], 61.1%; in [4], 44.7%; in [5], 34.2%; in assay [6] it was 4.66% (active). Also, the results for the growth in assay [7], in assay [8] and in [9] were 56.7%, 22.8% and 32.8%, respectively.

Regarding `COc1cc(Cn2cc3c(c2)-c2onc(CN4CCCC4)c2CC3)cc(OC)c1OC`, the growth in [1] was 86%; in assay [2], 88.4%; in assay [3] it was 90.6%; in assay [4], 92.8%; in assay [5], 109%; in [6] it was 84.2%. For the same compound, the results for the growth in assay [7], in assay [8] and in [9] were 100%, 99.4% and 109%, respectively.

With `CC(C)(C)n1nnnc1C(Nc1cccc2c1OCO2)c1cc2cccc3ccc4cccc1c4c32` (stereo unspecified), the growth was 87.4% in assay [1]; 82.2% in [2]; 96% in assay [3]; 98.8% in [4]; 88.8% in assay [5]; 78.8% in assay [6]. Besides, the growth in [7] is 81.3%; in assay [8], 93.2%; in [9], 103%.

Turning to `O=C(CN1CCN(c2cc(=O)n(-c3ccccc3)c3ccccc23)CC1)Nc1nc(-c2ccccc2)cs1`, the growth in [1] was 60.8%; in assay [2] it was 48.2%; in [3], 89.4%; in [4] it was 66.4%; in assay [5], 32.2%; in [6] it was 66.5%. The growth in assay [7] is 56.2%; in [8] it was 89.3%; in [9] it was 60.1%.

Take `Cc1cc2ncc(-c3cc4ccccc4c(N4CCN(C)CC4)n3)nc2cc1C`: the growth in [1] is 70.7%; in assay [2] it was 91.9%; in assay [3], 47.7%; in [4], 82.9%; in assay [5], -77.9% (active); in assay [6], 75.5%. The growth in assay [7] was 54%; in assay [8], 61.3%; in assay [9], -57.9% (active).

As to `Cc1ccc2sc3c(c2c1)OC(N)=C(C#N)C3c1cccc(F)c1` (stereo unspecified), the growth in assay [1] is 22.4%; in assay [2], -22.2% (active); in assay [3], 42.5%; in [4] it was 9.3% (active); in [5], -13.4% (active); in [6] it was -33.7% (active). The growth in assay [7] was 11.5%; in assay [8], 11.7%; in assay [9], -40.3% (active).

Regarding `COc1ccc(-c2nc3cccc(O)c3c(=O)n2Cc2ccccc2)cc1COc1ccc(NC(C)=O)cc1`, the growth is 62.5% [3 µM] in assay [1]; 56.2% [3 µM] in assay [2]; 67.6% [3 µM] in [3]; 43.6% [3 µM] in assay [4]; 4.9% [3 µM] (active) in assay [5]; 52.5% [3 µM] in [6]. For the same compound, the growth is 44.9% [3 µM] in [7], 54.7% [3 µM] in assay [8] and 49.8% [3 µM] in assay [9].

Consider `O=C(CCn1c[n+](CC(=O)c2ccc(-c3ccccc3)cc2)c2ccccc21)Nc1cccc2cccnc12`, for which the growth in assay [1] was 60.2%; in assay [2], 57%; in assay [3] it was 82.8%; in [4], 94.4%; in assay [5], 55.3%; in assay [6] it was 41.7%. Besides, the results for the growth in assay [7], in assay [8] and in assay [9] were 89.8%, 71.5% and 44.2%, respectively.

Consider `COc1ccc(OC)c(-c2nc(SCC(=O)c3ccc(Br)cc3)nc(Nc3ccc(S(N)(=O)=O)cc3)c2C#N)c1`, for which the growth in [1] is 58.4%; in assay [2] it was 50%; in assay [3], 81.7%; in assay [4] it was 48.4%; in assay [5] it was 20.8%; in [6], 48%. Also, the growth in assay [7] was 67.4%; in [8], 41.4%; in assay [9] it was 68.4%.

As to `CC(=O)N(C)C1CCc2c(sc(NC(=O)c3ccc(C(C)(C)C)cc3)c2C(N)=O)C1` (stereo unspecified), the growth is 85.3% in assay [1]; 47.3% in assay [2]; 78.7% in assay [3]; 34.7% in assay [4]; 10.8% in [5]; 70.4% in assay [6]. Besides, the growth in assay [7] is 39.8%; in assay [8], 90.9%; in assay [9], 103%.
